Experiment [1] in a line: qHTS for Inhibitors of Plasmodium falciparum (DD2) proliferation (AID 504314).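 Note: parasite DNA measured by SYBR Green fluorescence after red cell lysis.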 The essentials: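 Erythrocytes infected with P. falciparum (0.3% parasitemia, 2.5% hematocrit final) were incubated with compounds for 72 h at 37C, 5% CO2. Parasite DNA was detected by SYBR Green I fluorescence after saponin/Triton lysis, normalized to artemisinin (0.29 uM) and DMSO controls.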
(Quantitative high-throughput screening tests each substance at several concentrations.)

The nature of experiment [2]: qHTS for Inhibitors of Plasmodium falciparum (GB4) proliferation (AID 504315). Note: nearly all actives have a fitted effect of over 50% in size. A digest of the protocol: (§1)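 Erythrocytes infected with P. falciparum line (0.3% parasitemia, 2.5% hematocrit final) incubated with compounds 72 h at 37 °C, 5% CO2; SYBR Green lysis buffer added, fluorescence read next day. Normalized to 0.29 uM artemisinin and DMSO.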
The nature of experiment [3]: qHTS for Inhibitors of Plasmodium falciparum (7G8) proliferation (AID 504316). Note: nearly all actives have a fitted effect of over 65% in size. Note: potency is the fitted concentration of half-maximal effect. The essentials:
as §1

The nature of experiment [4]: qHTS for Inhibitors of Plasmodium falciparum (HB3) proliferation (AID 504318). Note: nearly all actives have a fitted effect of over 60% in size. The essentials: as §1
Experiment [5] can be described thus: qHTS for Inhibitors of Plasmodium falciparum (CP250) proliferation (AID 504320). A digest of the protocol:
as §1

Molecules are shown by their SMILES. Results filed as inconclusive are left out. Calls of active or inactive are those of the source. Calls come from the whole dose curve; as a rule, active = well fitted curve in the direction sought with a large enough effect; inconclusive = small, poorly fitted or top-dose-only effect, or another doubt; inactive = no such curve, though single readings can be large; an effect the other way counts as inactive or inconclusive.

`COC(=O)C1=C(C)N(Cc2ccccc2)C(=O)N[C@H]1CCc1ccccc1`: the Potency result in experiment [1], in experiment [2], in experiment [3], in experiment [4] and in experiment [5] was “inactive” throughout.

For `C=CC1=C2C=C(C3CC3)N(CCCN(CC)CC)C=C2C(=O)C(C)(OC(=O)c2ccco2)C1=O` (centres undefined), the Potency result in experiment [1], in experiment [2], in experiment [3], in experiment [4] and in experiment [5] was “inactive” in each case.

Take `COC(=O)C1=C(C(=O)OC)[C@@H]2N(C)c3ccccc3[C@@]23C[C@@H](C(=O)OC)N(C(=O)CC(C)C)C3=N1`: the Potency result in experiment [1], in experiment [2], in experiment [4] and in experiment [5] was “inactive” throughout.

For the molecule `O=C1c2cc(Br)ccc2O[C@@H](c2ccc3c(c2)OCO3)[C@@H]1O`, the Potency result in experiment [1], in experiment [2], in experiment [4] and in experiment [5] was “inactive” throughout.

With `COC/C=C/C1=CC2=CC(=O)C(C)(OC(=O)c3cnc4ccccc4n3)C(=O)C2=CN1Cc1ccccc1` (centres undefined), the Potency entry in experiment [1], in experiment [2], in experiment [4] and in experiment [5] was “inactive” throughout.

`CC1(OC(=O)c2ccc(Cl)nc2)C(=O)C=c2cc(-c3ccsc3)ncc2=C1OC(=O)C1CCCC1` (centres undefined): the Potency entry in experiment [1], in experiment [2], in experiment [4] and in experiment [5] was “inactive” in each case.

As for `CC1(OC(=O)CCc2ccccc2)C(=O)C=C2C=C(c3ccc(C#N)cc3)N(Cc3ccccc3)C=C2C1=O` (centres undefined), the Potency entry in experiment [1], in experiment [2] and in experiment [5] was “inactive” each time.

In the case of `COC/C=C/C1=CC2=CC(=O)C(C)(OC(=O)c3cnc4ccccc4n3)C(=O)C2=CN1C1CCCCC1` (centres undefined), the Potency result in experiment [1], in experiment [3], in experiment [4] and in experiment [5] was “inactive” each time.

Regarding `COC(=O)N[C@H](CC(C)=O)c1ccc(Cl)cc1`, the Potency result in experiment [1], in experiment [2], in experiment [4] and in experiment [5] was “inactive” each time.

For `COC(=O)CCCC1=CC2=CC(=O)C(C)(OC(=O)c3cccs3)C(=O)C2=CN1CCCCO` (centres undefined), the Potency entry in experiment [1], in experiment [3] and in experiment [4] was “inactive” throughout.

`Cc1ccc(S(=O)(=O)N[C@@H]2COC(=O)[C@@H](C)COC(=O)CC=C[C@H]2C)cc1`: the Potency result in experiment [1], in experiment [2], in experiment [4] and in experiment [5] was “inactive” in each case.

For the molecule `COC(=O)C1=C(C(=O)OC)[C@@H]2N(C)c3ccccc3[C@@]23C[C@@H](C(=O)OC)N(C(=O)COCc2ccccc2)C3=N1`, the Potency result in experiment [1], in experiment [3] and in experiment [4] was “inactive” each time.

In the case of `C=CCN1c2ccccc2[C@]23C[C@@H](C(=O)OC)N(C(=O)CC(C)C)C2=NC(C(=O)OC)=C(C(=O)OC)[C@H]13`, the Potency result in experiment [1], in experiment [3] and in experiment [4] was “inactive” throughout.

As to `CC#CCN1c2ccccc2[C@]23C[C@@H](C(=O)OC)N(S(=O)(=O)c4ccc(Br)cc4)C2=NC(C(=O)OC)=C(C(=O)OC)[C@H]13`, the Potency result in experiment [1] is “inactive”. For the same molecule, the Potency in experiment [3] is 1.9 µM (active).

In the case of `CC1(OC(=O)CCc2ccccc2)C(=O)C=C2C=C(c3ccc(C#N)cc3)N(C3CCCCC3)C=C2C1=O` (centres undefined), the Potency entry in experiment [1], in experiment [3], in experiment [4] and in experiment [5] was “inactive” each time.

On to `C=C(C(C)=O)C(O)C=Cc1ccco1` (centres undefined), for which the Potency result in experiment [1], in experiment [3] and in experiment [4] was “inactive” throughout.

Turning to `COC/C=C/C1=CC2=CC(=O)C(C)(OC(=O)c3cnc4ccccc4n3)C(=O)C2=CN1CCc1ccccn1` (centres undefined), the Potency entry in experiment [1], in experiment [2], in experiment [4] and in experiment [5] was “inactive” in each case.

`COC(=O)C1=C(C(=O)OC)[C@@H]2N(C)c3ccccc3[C@@]23C[C@@H](C(=O)OC)N(S(=O)(=O)c2ccc(C#N)cc2)C3=N1`: the Potency result in experiment [1], in experiment [2], in experiment [4] and in experiment [5] was “inactive” throughout.

Regarding `COC(=O)C1=C(C)N(Cc2ccccc2)C(=O)NC1c1ccco1` (centres undefined), the Potency result in experiment [1], in experiment [2], in experiment [4] and in experiment [5] was “inactive” each time.

For the molecule `COCCN1C(=O)N[C@@H](c2ccco2)C(C(=O)OC)=C1C`, the Potency entry in experiment [1], in experiment [3], in experiment [4] and in experiment [5] was “inactive” throughout.

Regarding `CCO[C@H](c1cc(OC)cc([N+](=O)[O-])c1OC)[C@H](C)C=CCC(=O)OC`, the Potency entry in experiment [1], in experiment [2], in experiment [4] and in experiment [5] was “inactive” throughout.

As to `COC/C=C/C1=CC2=CC(=O)C(C)(OC(=O)c3cnc4ccccc4n3)C(=O)C2=CN1C(CO)CO` (centres undefined), the Potency result in experiment [1], in experiment [3], in experiment [4] and in experiment [5] was “inactive” each time.

Regarding `CCOC(=O)CCCNC(=O)N1CCc2nc(-c3ccccc3)c3c(c2C1)CO[C@@H](C)C3`, the Potency entry in experiment [1], in experiment [2], in experiment [4] and in experiment [5] was “inactive” each time.

Regarding `COc1ccc(NC(=O)N2CCc3nc(COc4ccccc4)c4c(c3C2)CO[C@@H](C)C4)cc1`, the Potency entry in experiment [1], in experiment [3], in experiment [4] and in experiment [5] was “inactive” in each case.

Consider `CCCCC1=CC2=CC(=O)C(C)(OC(=O)CC)C(=O)C2=CN1CCN1CCOCC1` (centres undefined), for which the Potency result in experiment [1], in experiment [3], in experiment [4] and in experiment [5] was “inactive” throughout.

As for `COC(=O)C1=C(C(=O)OC)[C@@H]2N(Cc3ccccc3)c3ccccc3[C@@]23C[C@@H](C(=O)OC)N(C(C)=O)C3=N1`, the Potency entry in experiment [1], in experiment [3] and in experiment [4] was “inactive” each time.

Consider `COC(=O)C1=C(C(=O)OC)[C@@H]2N(C)c3ccc(OC)cc3[C@@]23C[C@@H](C(=O)OC)N(C(=O)COCc2ccccc2)C3=N1`, for which the Potency entry in experiment [1], in experiment [3] and in experiment [4] was “inactive” in each case.

Turning to `CC(C)OCCCN1C=C2C(=O)C(C)(OC(=O)CCc3ccccc3)C(=O)C=C2C=C1c1ccc(C#N)cc1` (centres undefined), the Potency entry in experiment [1], in experiment [2], in experiment [4] and in experiment [5] was “inactive” each time.

Turning to `COc1ccc(N2C=C3C(=O)C(C)(OC(=O)CCc4ccccc4)C(=O)C=C3C=C2c2ccc(C#N)cc2)cc1` (centres undefined), the Potency entry in experiment [1], in experiment [2], in experiment [4] and in experiment [5] was “inactive” in each case.
